Assay outcomes as filed in PubChem.
HP1b binding inh: HP1-beta chromodomain-methylated histone interaction inhibition | P83916 | AlphaScreen HP1-beta / biotin-H3K9me3 peptide binding | Potency, µM (highest dose often 114 µM), inactives show at the top dose activity change, negative = inhibition, actives largely listed as inhibitors | 0.56% of 390,000 active | AID 540317; note: nearly all actives have a fitted effect of over 70% in size
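AlphaScreen: HP1-beta (50 nM) preformed 30 min with biotin-H3(1-18)K9me3 peptide (50 nM) in PBS pH 7.4, 0.01% Tween-20. Compound added for 30 min at RT, then streptavidin donor/nickel chelate acceptor beads (10 ug/mL) for 30 min.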
BAZ2B inh: inhibitors of human BAZ2B bromodomain; 4.4% of 360,000 active; AlphaScreen BAZ2B-H3K14Ac peptide displacement; Q9UIF8; Potency, µM (highest dose often 114 µM), for inactives: top-dose activity change, negative = inhibition, hits mostly inhibitors; AID 504333; note: % is set by controls: 0 for no effect and ±100 for the full control effect; nearly all actives have a fitted effect of over 60% in size
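AlphaScreen luminescence quantifies BAZ2B engagement of H3K14Ac peptide; the protein and biotinylated peptide are both at 50 nM final, buffer PBS pH 7.4 with 0.01% Tween-20, all steps at room temperature.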
G9a block: blocks human histone lysine methyltransferase G9a | Q96KQ7 | G9a H3K9 monomethylation, AlphaScreen, 2 h | Potency, µM (series often up to 102 µM), without a hit: at the top dose activity, negative = inhibition, most hits filed as inhibitors | 8.8% of 350,000 active; note: % is set by controls: 0 for no effect and ±100 for the full control effect; nearly all actives have a fitted effect of over 75% in size
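Quantitative HTS format: methyltransferase activity on a biotin-tagged H3K9 peptide is measured by AlphaScreen, using a rabbit anti-monomethyl-H3K9 antibody with streptavidin donor and anti-IgG acceptor beads. Final levels are 20 nM enzyme, 500 nM peptide, 20 uM SAM; 2 h RT.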
JMJD2A Tudor inh: blocks the human JMJD2A Tudor domain. O75164. AlphaScreen JMJD2A-Tudor / H3K4me3 peptide binding. Potency, µM (titrated, usually from 114 µM), for the others: at the top dose activity change, negative = inhibition, actives largely listed as inhibitors. 4.4% of 390,000 active. AID 504339; note: % is set by controls: 0 for no effect and ±100 for the full control effect; nearly all actives have a fitted effect of over 50% in size
Target sequence (O75164 whole entry, looked up, the tested form may be a part): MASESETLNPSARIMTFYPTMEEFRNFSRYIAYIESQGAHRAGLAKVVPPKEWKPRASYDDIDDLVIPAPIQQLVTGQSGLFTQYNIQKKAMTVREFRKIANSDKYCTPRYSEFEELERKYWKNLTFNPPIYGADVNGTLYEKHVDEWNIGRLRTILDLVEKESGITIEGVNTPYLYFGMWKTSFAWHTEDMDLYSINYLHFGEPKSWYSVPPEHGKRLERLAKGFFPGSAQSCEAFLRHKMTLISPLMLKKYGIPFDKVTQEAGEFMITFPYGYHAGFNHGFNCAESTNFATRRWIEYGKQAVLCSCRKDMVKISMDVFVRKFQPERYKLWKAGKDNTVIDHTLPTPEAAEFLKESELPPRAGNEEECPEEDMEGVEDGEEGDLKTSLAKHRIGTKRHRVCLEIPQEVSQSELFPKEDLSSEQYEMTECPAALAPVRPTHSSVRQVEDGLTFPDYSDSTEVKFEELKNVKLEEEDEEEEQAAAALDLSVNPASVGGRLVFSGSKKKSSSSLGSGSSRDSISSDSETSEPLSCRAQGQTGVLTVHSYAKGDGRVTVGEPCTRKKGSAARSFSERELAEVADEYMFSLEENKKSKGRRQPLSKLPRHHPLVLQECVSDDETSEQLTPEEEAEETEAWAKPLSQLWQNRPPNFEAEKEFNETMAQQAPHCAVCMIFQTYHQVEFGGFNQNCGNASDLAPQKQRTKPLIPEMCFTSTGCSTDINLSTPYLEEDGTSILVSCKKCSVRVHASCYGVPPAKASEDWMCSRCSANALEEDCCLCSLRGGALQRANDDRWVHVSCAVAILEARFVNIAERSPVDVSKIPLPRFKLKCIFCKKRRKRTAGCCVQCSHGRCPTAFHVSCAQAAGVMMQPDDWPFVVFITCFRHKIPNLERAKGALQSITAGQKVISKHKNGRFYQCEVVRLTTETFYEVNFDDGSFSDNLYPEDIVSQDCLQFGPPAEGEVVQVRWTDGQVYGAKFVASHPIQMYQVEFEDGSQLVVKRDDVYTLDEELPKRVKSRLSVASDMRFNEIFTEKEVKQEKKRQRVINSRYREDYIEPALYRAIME
L3MBTL1 block: L3MBTL1 (human) inhibition | Q9Y468 | AlphaScreen L3MBTL1–H3K9me1 peptide binding | Potency, µM (doses to about 57.1 µM), for inactives: top-dose activity, negative = inhibition, actives largely listed as inhibitors | 0.66% of 230,000 active | AID 485360; note: % is set by controls: 0 for no effect and ±100 for the full control effect; nearly all actives have a fitted effect of over 60% in size
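L3MBTL1 50 nM + b-AHA-H3(1-15)K9me1 75 nM, 30 min RT; compound added, 30 min RT; streptavidin donor/Ni-chelate acceptor beads 10 ug/mL each final, 30 min RT dark; AlphaScreen read.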
The depositor's hits bear a star; ? = inconclusive; / = no result given; [ ] = another dose, or the depositor's remark. Hits are enriched below; roughly 11% of the tested compounds scored in any of these assays. Calls come from the whole dose curve; as a rule, active = well fitted inhibition curve with a large enough effect; inconclusive = small, poorly fitted or top-dose-only effect; inactive = no such curve, though single readings can be large or run the other way. Potency is the fitted concentration of half-maximal effect.

SMILES	HP1b binding inh	BAZ2B inh	G9a block	JMJD2A Tudor inh	L3MBTL1 block
CC1=NOC(=O)/C1=C/c1ccc(O)cc1	41%	50µM*	50µM*	16µM*	2%
CC(=O)Nc1cc(OC(C)=O)c2nonc2c1OC(C)=O	30%	?	?	-19%	2.5µM*
Cc1ccc(-n2c(C)cc(C(=O)COC(=O)c3ccc[nH]c3=O)c2C)cc1	-1%	?	-7%[59 µM]	-31%	4%
Cn1c(O)c(N=NC(=S)Nc2ccccc2F)c2cc(S(=O)(=O)N3CCOCC3)ccc21	-4%	4%	32µM*	?	/
COc1ccccc1C(=O)Nc1ccc2c(c1)nc1n2CCN(C2CCCCC2)C1	6%	-20%[57.1 µM]	32µM*	?	/
Cc1ccc(Cl)cc1Nc1nc2ccccc2c2nncn12	51%	2%	16%[59 µM]	7%	/
Cc1ccc(S(=O)(=O)COCCN2CCN(S(=O)(=O)c3ccc(C)cc3)CCC2=O)cc1	/	/	-50%[59 µM]	/	/
O=C1c2oc3ccccc3c(=O)c2C(c2ccc(O)cc2)N1Cc1ccc2c(c1)OCO2 (stereo not drawn)	21%	-4%	5%[59 µM]	-6%	/
COc1ccc(-n2c(C)cc(-c3csc(N)n3)c2C)cc1	?	45µM*	8.9µM*	45µM*	1%
Fc1ccc(-c2[nH]ncc2CN2CCN(c3ccc(F)cc3)CC2)cc1	-13%	-39%	?	-28%	-22%
CCOC(=O)c1nnc(-c2ccc(C)cc2)nc1Sc1ccccc1Cl	0%	-27%	?	?	/
O=[N+]([O-])c1ccc(N=Nc2c(O)[nH]c3ccc(F)cc23)cc1	-39%	-32%	40µM*	?	/
O=C(CSC1=Nc2ccccc2C2=NC(Cc3ccccc3)C(=O)N12)Nc1ccccc1C(F)(F)F (stereo not drawn)	28%	-1%	9%[59 µM]	-2%	/
COc1ccc2c(c1)C(C)CC(C)(C)N2C(=O)CSc1nc2ccccc2s1 (stereo not drawn)	66%	4%[57.1 µM]	8%	3%	2%
COc1ccc(CCC(=O)NNC(=O)Nc2cccc(Cl)c2)cc1	53%	-17%	8%	-8%	/
CC1(C)CC(=O)C2=C(C1)N(c1ccccc1)C(=O)C2(O)C(F)(F)F (stereo not drawn)	22%	-4%	10%[59 µM]	-1%	4%
Cc1ccc(NC(=O)Cn2c(=O)n(CCC(=O)NCc3ccccc3Cl)c(=O)c3ccccc32)c(C)c1	4%	-37%	?	-6%	/
Cc1c(N2C(=O)/C(=C\c3ccc(N(C)C)cc3)N(C)C2=S)c(=O)n(-c2ccccc2)n1C	?	45µM*	40µM*	?	-15%
CN=c1scc(-c2ccc(F)cc2)n1/N=C/c1ccc(O)c(O)c1	40µM*	10µM*	4.5µM*	32µM*	/
CC(=O)c1cccc(-c2csc(N3CCC(C(N)=O)CC3)n2)c1	45%	50µM*	?	-19%	-7%
COc1ccccc1CNC(=O)c1oc2ccc(S(=O)(=O)N3CCOCC3)cc2c1C	-6%	-2%	8%[59 µM]	-14%	/
N#CC1=C(SCC(N)=O)NC2=C(C(=O)c3ccccc32)C1c1ccc(Cl)cc1 (stereo not drawn)	21%	-2%	50µM*	-34%	-7%
COc1cccc2sc(NC(=O)c3ccc(S(=O)(=O)N4CCC(C)CC4)cc3)nc12	20%[57 µM]	?	3%[59 µM]	-12%	/
CCn1c2ccccc2c2cc(CN3CCN(S(C)(=O)=O)CC3)ccc21	?	?	0%[59 µM]	?	-2%
O=C(Cc1ccc(-n2cccc2)cc1)N1CCN(c2ccccc2F)CC1	?	50µM*	50µM*	35µM*	-23%
SMILES	HP1b binding inh	BAZ2B inh	G9a block	JMJD2A Tudor inh	L3MBTL1 block
CCN(C(=O)CSc1nc2ccccc2c2nc(CCn3c(C)nc4ccccc43)nn12)c1cccc(C)c1	23%	1%	-1%[59 µM]	-22%	/
NC(=O)c1ccc(NC(=O)CCc2nc3ccccc3s2)cc1	23%	?	35µM*	-29%	-10%
COc1ccc(C2CC(c3ccccc3)=NN2C(=O)COC(=O)c2cccc(N)c2)cc1 (stereo not drawn)	-4%	/	/	?	-13%
CC1CCC/C(=C\Nc2ccc(C(=O)O)c(O)c2)C1=O (stereo not drawn)	22%	-13%	45µM*	-24%	-8%
CC1Cc2ccccc2N1C(=O)COC(=O)CCc1nc2ccccc2c(=O)[nH]1 (stereo not drawn)	-17%	-21%	-29%	5.6µM*	2%
O=C(O)/C=C\C(=O)Nc1ccc(N2CCN(c3cccc(Cl)c3)CC2)cc1	?	35µM*	/	-11%[11.4 µM]	-12%
CCOc1cc(/C=C2/C(=N)N3C(=NC2=O)SN=C3S(C)(=O)=O)ccc1OC(=O)c1ccco1	5%	50µM*	6%[0.0925 µM]	?	/
COc1ccc(NS(=O)(=O)c2ccc3nc(COc4ccc(Cl)c(C)c4)[nH]c3c2)cc1	1%	-3%	45µM*	-26%	0%
O=C(Nc1nc2c(s1)CN(Cc1ccccc1)CC2)C1CCC1	14%	?	45µM*	-23%	-7%
Cc1ccc(S(=O)(=O)NC(=O)c2cc(C)n(-c3ccc(N(C)C)cc3)c2C)cc1	-2%	-35%	45µM*	-32%	-12%
Cc1c2cnn(-c3ccccc3)c(=O)c2c(C)n1CC(=O)NCc1ccccc1Br	31%	0%	5%[59 µM]	5%	/
S=c1[nH]nc(-c2cc(-c3ccco3)[nH]n2)n1-c1ccccc1Cl	-6%	50µM*	4.5µM*	89µM*	?
CS(=O)(=O)Nc1ccccc1C(=O)Nc1cc2c(cc1C(=O)O)OCCCO2	14%	4%	8.9µM*	1%	/
CCOC(=O)c1ccc(NC(=O)CCc2c(C)nc3cc(-c4ccc(OC)cc4OC)nn3c2C)cc1	55%	-2%	5%[59 µM]	-8%	/
COc1ccccc1C(=O)Nc1nnc(SCc2cc(=O)c3cc(Cl)ccc3[nH]2)s1	8%[57 µM]	-4%	-3%[59 µM]	-29%	/
CCCNC(=O)Cn1cnc2sc(C(=O)NCCCN3CCOCC3)c(C)c2c1=O	61%	-13%	/	-2%	/
Cc1cccc(NC(=S)NNC(=O)CCn2nc(C)c([N+](=O)[O-])c2C)c1	6%	2%	?	-9%	-18%
Cc1ccc(C)c(NC(=S)NNc2ccc(F)cc2F)c1	?	20µM*	45µM*	32µM*	/
CC(C(=O)OCC(=O)c1ccccc1)N1C(=O)c2ccccc2C1=O (stereo not drawn)	-9%	0%	0%	-9%	15%
COc1ccc(Nc2c(-c3ccco3)nc3cccc(C)n23)cc1	?	22µM*	25µM*	56µM*	/
O=C(c1ccco1)N1CCN(CC2CC3C=CC2C3)CC1 (stereo not drawn)	-63%	50µM*	?	1.4µM*	-1%
